# SMN2 splice up = enhancers of SMN2 splice variant expression. HEK293 SMN2-luciferase splicing reporter, luminescence, 30-36 h. Potency, µM (highest dose often 46.1 µM), for inactives: at the highest dose activity change, positive = activation, most hits filed as activators. 2.8% of 210,000 active; also: % of control where 0% means no effect; nearly all actives have a fitted effect of over 55% in size
#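 HEK293 cells carry an SMN2 minigene-luciferase reporter in which exon 7 inclusion puts luciferase in frame. Cells were seeded at 2000 cells/well, attached for 10-12 hours, then exposed to compounds for 30-36 hours at 37C before ONE-Glo luminescence.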
# NPC1 prom act = NPC1 promoter activation; AID 485313; 2.4% of 320,000 active; Potency, µM (series often up to 9.22 µM), for inactives: at the highest dose activation, hits mostly activators; Huh7 NPC1 promoter luciferase reporter, 24 h; also: % of control where 0% means no effect; nearly all actives have a fitted effect of over 60% in size
#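 Luminescence read-out of NPC1 promoter-driven luciferase in stably transfected Huh7 cells; compounds delivered in DMSO and left 24 h at 37C, 5% CO2, qHTS titration format.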
# FLuc counter = inhibits or activates purified firefly luciferase, miR-21 counter-screen. AID 588342. 6.9% of 360,000 active. P08659. Potency, µM (highest dose often 57.5 µM), for inactives: top-dose activity change, negative = inhibition, usual class: inhibitors. purified FLuc, Km substrates, luminescence inhibition;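 also: plate controls were vehicle for no effect and reference inhibitor for full effect; nearly all actives have a fitted effect of over 55% in size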
# Target sequence (P08659 whole entry, looked up): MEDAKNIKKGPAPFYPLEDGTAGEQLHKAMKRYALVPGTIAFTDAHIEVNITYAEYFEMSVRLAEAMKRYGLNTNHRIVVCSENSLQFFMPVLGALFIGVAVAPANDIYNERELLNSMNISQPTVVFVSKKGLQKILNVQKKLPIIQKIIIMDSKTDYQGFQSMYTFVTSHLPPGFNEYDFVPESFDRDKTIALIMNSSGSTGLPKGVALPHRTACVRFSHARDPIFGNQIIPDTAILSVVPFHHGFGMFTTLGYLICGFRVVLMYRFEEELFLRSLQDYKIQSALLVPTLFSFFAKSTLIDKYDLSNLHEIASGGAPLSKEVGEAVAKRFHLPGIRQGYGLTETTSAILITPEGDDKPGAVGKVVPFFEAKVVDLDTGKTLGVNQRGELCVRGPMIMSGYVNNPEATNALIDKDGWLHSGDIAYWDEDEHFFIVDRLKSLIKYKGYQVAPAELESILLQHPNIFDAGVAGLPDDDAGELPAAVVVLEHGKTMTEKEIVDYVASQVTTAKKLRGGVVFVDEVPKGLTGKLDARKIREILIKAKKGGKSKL
#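 Biochemical qHTS of compounds, final roughly 60 µM downward over six points, against 10 nM purified firefly luciferase using Km concentrations of substrates (10 uM D-luciferin, 10 uM ATP) in Tris acetate pH 7.5 buffer; luminescence output.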
# Rab9 prom act = Rab9 promoter activation; Huh7 Rab9 promoter-luciferase reporter, luminescence, 24 h; Potency, µM (doses to about 9.22 µM), for inactives: at the top dose activation, negative = inhibition, usual class: activators; 2.8% of 320,000 active; AID 485297; also: % of control where 0% means no effect; nearly all actives have a fitted effect of over 60% in size
#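 Rab9 promoter-driven luciferase in stably transfected Huh7 cells; 1500 cells/well rested 2 h, exposed to compound in DMSO for 24 h at 37 °C, 5% CO2. Luminescence read 10 min after adding luciferase reagent at ambient temperature.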
# ELG1 genotoxic = induces genotoxicity in HEK293T cells with luciferase-tagged ELG1; AID 504466; Potency, µM (top dose mostly 46 µM), without a hit: at the top dose activity change, positive = activation, usual class: activators; 1.3% of 330,000 active; HEK293T ELG1-luciferase reporter, luminescence, 16 h; also: % of control where 0% means no effect; nearly all actives have a fitted effect of over 60% in size
#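 Genotoxic stress is detected as increased luminescence from luciferase-tagged ELG1 in HEK293T cells, measured with ONE-Glo after a 16 hr treatment at 37 °C.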
# p53 reactivation = re-activators of mutant p53; H1299 p53-A138V BP100-luciferase reporter, luminescence, 24 h; Potency, µM (titrated, usually from 92.2 µM), without a hit: at the highest dose activity change, positive = activation, most hits filed as activators; 0.063% of 320,000 active; also: % of control where 0% means no effect; nearly all actives have a fitted effect of over 45% in size
#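 p53-null H1299 cells stably carrying temperature-sensitive p53-A138V and a BP100-luciferase reporter were pinned with compounds (4-point, 1:5 series) and held 24 hrs at 37 deg C. Luminescence was read 10 min after detection reagent.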
# The depositor's hits bear a star; ? = inconclusive; nt = not tested or not shown; [ ] = remark or other dose. Most compounds without a hit are left out; they make up all but 7.3% or so of the library. Calls follow the shape of the dose curve; as a rule, active = well fitted curve in the direction sought with a large enough effect; inconclusive = small, poorly fitted or top-dose-only effect, or another doubt; inactive = no such curve, though single readings can be large; an effect the other way counts as inactive or inconclusive. Potency is read from the fitted curve at half-maximal effect.
SMILES,SMN2 splice up,NPC1 prom act,FLuc counter,Rab9 prom act,ELG1 genotoxic,p53 reactivation
O=C1CCCc2nc3c(cc21)C(O)Oc1c-3ccc2ccccc12 (stereo not drawn),25%,3.2µM*,-11%,1.1µM*,?,14%
CCc1ccc(NC(=O)Cn2cc([N+](=O)[O-])nc2C)cc1,nt,-6%,-1%,-4%,-5%,nt
Cc1nc2ccc(N=NC3=C(O)CC(C)(C)CC3=O)cc2s1,?,-2%,4.3µM*,2%,?,?
O=C(NC12CC3CC(CC(C3)C1)C2)c1ccc(-c2ccccc2Cl)o1,8%,1.1µM*,1.9µM*,2µM*,?,?
CCOc1ccc(/C=C(\C#N)C(=O)Nc2sc3c(c2C(=O)OC)CCC3)cc1OC,14%,nt,-1%,nt,nt,nt
Cc1cccc(C(=O)N2CCN=C2SCc2ccc([N+](=O)[O-])cc2)c1,-41%,-4%,2%,0%,-8%,1%
COCCn1c(C)cc(C(=O)COC(=O)/C=C/c2c(C)nn(C3CCS(=O)(=O)C3)c2Cl)c1C (stereo not drawn),nt,1%,2%,0%,-2%,-1%
CCN(CC)c1ccc(NC2=C(Cl)C(=O)c3ccccc3C2=O)cc1,-109%,-38%,12µM*,-35%,2.9µM*,-36%
Cc1ccccc1-c1noc(-c2cccs2)n1,?,?,7.6µM*,2.8µM*,?,?
Cc1cccc(C(=O)N2CCNC(=O)C2CC(=O)Nc2ccc(F)cc2)c1 (stereo not drawn),-4%,nt,0%,nt,nt,nt
COc1ccc(OC)c2sc(NC(=O)C3=COCCO3)nc12,-49%,-2%,-17%,12%,11%,1%
CC(=O)Oc1cc(-c2coc3cc(OC(C)=O)c(OC(C)=O)c(OC(C)=O)c3c2=O)cc(OC(C)=O)c1OC(C)=O,-8%,nt,nt,nt,nt,nt
Cc1ccc(N=Nc2c(O)c3ccccc3[nH]c2=O)c(S(=O)(=O)N(C)C)c1,-2%[9.22 µM],7%,1.3µM*,23%,?,15%
COc1ccc(-n2c(C)cc(C3=NNC(=NC4CC4)SC3)c2C)cc1,4µM*,-2%,5.4µM*,0%,?,22%
COC(=O)c1ccc(NC(=O)CCNS(=O)(=O)c2cccc3nsnc23)cc1,6%,nt,0%,nt,nt,nt
COc1cc(/C=C/c2ccc3cccc(O)c3n2)cc(Cl)c1OC,nt,0.63µM*,2.7µM*,0.71µM*,21µM*,?
CC(C)c1ccc2nc(N)sc2c1,13µM*,1.6µM*,6.7µM*,2µM*,-8%,17%
CC1(C)N=C(N)N=C(N)N1c1cccc(CSc2ccccc2)c1,-22%[9.22 µM],nt,nt,nt,nt,nt
COc1ccc(/C=N/Nc2nonc2N)cc1OC,23%,0%,?,-6%,0%,-6%
CNc1c([N+](=O)[O-])cnn1-c1ccc(Cl)cc1Cl,9%,-2%,-2%,5%,0%,0%
Cc1cc(C2=NNC(=NCc3ccccc3)SC2)c(C)n1-c1c(C)n(C)n(-c2ccccc2)c1=O,-1%,-1%,5%,-1%,3%,3%
Cc1ccccc1OCC1Cc2c(nc(N)c(C#N)c2N)O1 (stereo not drawn),nt,?,13µM*,?,?,?
Cc1cc(N)n2nc(-c3ccccc3)c(-c3ccccc3)c2n1,nt,-5%,-11%,0%,5%,-8%
CC(=O)c1cccc(NC(=S)NC(=O)c2ccc(C)cc2)c1,11µM*,3.2µM*,11µM*,1.4µM*,?,?
O=C(CSc1n[nH]c(Cc2ccccc2)n1)Nc1ccccc1Br,nt,-3%,1%,3%,-2%,5%
COc1ccc(C=C(c2nc3ccccc3s2)c2nc3ccccc3s2)cc1O,-50%,0%,11µM*,6%,?,?
Cc1cc(C)nc(N2CCC(C(=O)NNC(=O)Cc3ccccc3)CC2)n1,nt,0%,0%,-1%,0%,-1%
Nc1[nH]n2c(=O)cc(-c3ccccc3)nc2c1N=Nc1ccc2c(c1)OCO2,nt,-6%,5.4µM*,-8%,-2%,22%
